Compound activity as filed in PubChem.
Sampled rows, rich in hits. Any-hit rate of the full collection: about 2.8%.
POLK inh – blocks human DNA polymerase kappa activity; Q9UBT6; purified Pol kappa, fluorescent DNA synthesis assay, 10 min; Potency, µM (titrated, usually from 107 µM), inactives show at the top dose activity, negative = inhibition, hits mostly inhibitors; 0.53% of 400,000 active; AID 588579; note: potency is the fitted concentration of half-maximal effect; % is set by controls: 0 for no effect and ±100 for the full control effect
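First, compounds were pin-transferred onto 10 nM Pol kappa. After 15 min at room temperature, substrate was added to 50 nM final. Fluorescence was then measured kinetically at 0 and 10 min.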
WRN helicase inh – inhibitors of human WRN helicase; Q14191; WRN helicase unwinding, fluorescent forked duplex, kinetic; Potency, µM (doses to about 114 µM), without a hit: at the highest dose activity change, negative = inhibition, actives largely listed as inhibitors; 0.46% of 360,000 active; note: potency is the fitted concentration of half-maximal effect; % is set by controls: 0 for no effect and ±100 for the full control effect; nearly all actives have a fitted effect of over 55% in size
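WRN at 20 nM final was preincubated with compound for 15 min at room temperature; reaction started with 100 nM forked duplex oligonucleotide carrying fluorophore and quencher plus 2 mM ATP (final). Unwinding followed kinetically by red fluorescence (ex 525/em 598 nm).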
Pol eta inh – inhibitors of human DNA polymerase eta; Q9Y253; 1.2% of 390,000 active; Potency, µM (top dose mostly 114 µM), without a hit: at the highest dose activity change, negative = inhibition, usual class: inhibitors; recombinant Pol eta, fluorescent DNA replication assay; AID 588591; note: potency is the fitted concentration of half-maximal effect; % is set by controls: 0 for no effect and ±100 for the full control effect
Target sequence (Q9Y253 whole entry, looked up): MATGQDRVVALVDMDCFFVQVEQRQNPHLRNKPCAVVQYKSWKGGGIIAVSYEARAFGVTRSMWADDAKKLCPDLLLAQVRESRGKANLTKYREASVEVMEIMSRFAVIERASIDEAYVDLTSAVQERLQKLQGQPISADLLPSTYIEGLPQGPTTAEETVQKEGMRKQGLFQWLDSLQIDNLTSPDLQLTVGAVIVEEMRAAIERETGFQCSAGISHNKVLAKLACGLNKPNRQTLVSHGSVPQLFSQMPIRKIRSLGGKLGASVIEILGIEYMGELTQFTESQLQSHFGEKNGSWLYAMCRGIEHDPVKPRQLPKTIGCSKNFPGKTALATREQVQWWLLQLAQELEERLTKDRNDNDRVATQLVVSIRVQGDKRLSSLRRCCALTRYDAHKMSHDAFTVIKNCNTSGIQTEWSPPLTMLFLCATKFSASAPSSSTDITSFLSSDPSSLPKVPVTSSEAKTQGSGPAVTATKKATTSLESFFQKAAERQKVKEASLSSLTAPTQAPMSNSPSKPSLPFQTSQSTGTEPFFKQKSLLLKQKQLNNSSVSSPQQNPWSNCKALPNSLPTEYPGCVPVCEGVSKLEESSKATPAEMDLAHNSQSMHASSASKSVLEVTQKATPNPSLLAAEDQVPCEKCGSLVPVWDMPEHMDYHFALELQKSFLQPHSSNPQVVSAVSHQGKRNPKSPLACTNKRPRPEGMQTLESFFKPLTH
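Pol eta at 10 nM preincubated with compounds 15 min at room temperature; reaction started with fluorescent substrate (50 nM final) and read kinetically at 0 and 10 min.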
Pol beta inh – DNA polymerase beta (human) inhibition; P06746; Pol beta primer extension/strand displacement, fluorescence kinetic; Potency, µM (top dose mostly 114 µM), for the others: at the highest dose activity change, negative = inhibition, usual class: inhibitors; 1.3% of 340,000 active; AID 485314; note: potency is the fitted concentration of half-maximal effect; % is set by controls: 0 for no effect and ±100 for the full control effect
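Kinetic readout of DNA synthesis with strand displacement by Pol beta. Compound and 10 nM enzyme sit 15 min at room temperature; 50 nM substrate starts the reaction, read immediately and at 10 min.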
Pol iota inh – DNA polymerase iota (human) inhibition; Q9UNA4; Potency, µM (doses to about 115 µM), for the others: at the highest dose activity, negative = inhibition, most hits filed as inhibitors; 1% of 390,000 active; Pol iota fluorescent replication assay, 10 min; note: potency is the fitted concentration of half-maximal effect
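Pol iota at 10 nM preincubated 15 min with compounds at room temperature; reaction started with fluorescent substrate, 50 nM final. Fluorescence read kinetically at 0 and 10 min; buffer-only wells as negative control.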
PI5P4K alpha inh – inhibitors of human PI5P4K alpha | P48426 | PI5P4Kalpha enzyme, ADP-Glo luminescence, 60 min; stronger effect = lower value | max response, % | 1.2% of 330,000 active | AID 652105; active = max response of -50% or lower; inconclusive = between -30% and -50%; inactive = -30% or higher; note: value at the top dose of about 77 µM; % is set by controls: 0 for no effect and ±100 for the full control effect
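Human PI5P4Kalpha with substrate in 0.038 M HEPES pH 7.4, 0.28 mM EGTA, 0.1% CHAPS, 5% DMSO; reaction started with 5 microM ATP (final), 60 min at room temperature. ADP formed read by ADP-Glo luminescence.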
Active calls of the source: *; u = inconclusive; x = no result shown; [ ] = another dose, or the depositor's remark. Unless noted, calls come from the whole dose curve; as a rule, active = well fitted curve in the direction sought with a large enough effect; inconclusive = small, poorly fitted or top-dose-only effect, or another doubt; inactive = no such curve, though single readings can be large; an effect the other way counts as inactive or inconclusive.

SMILES | POLK inh | WRN helicase inh | Pol eta inh | Pol beta inh | Pol iota inh | PI5P4K alpha inh
CCOC(=O)c1cnc(-n2[nH]c(C)c(Cc3ccccc3)c2=O)[nH]c1=O | -3% | -17% | u | 3.2µM* | u | -9
CCc1ccc(NC(=O)c2ccc3c(c2)C(=O)N(Cc2ccco2)C3=O)cc1 | 50µM* | -27% | 20µM* | 20µM* | u | u
COC(=O)[C@]12CCCCC=C1N(Cc1cccc3ccccc13)C(=O)[C@H](CC(=O)NCCCN1CCCC1=O)C2 | x | 0% | x | x | x | 0
Cc1ccc(/C=N/NC(=O)CNC(=O)c2ccc(S(=O)(=O)N3CCCC3)cc2)o1 | 12% | 10% | -17% | 22% | 11% | -2
CCn1c2ccccc2c2cc(/C=C3/C=Cc4ccccc43)ccc21 | -7% | x | x | x | 3% | x
CN(C)c1ccc(/C=C(\C#N)C(=O)NCc2ccco2)cc1 | x | x | x | 56µM* | x | x
O=C1/C(=C\c2ccc(-c3ccccc3[N+](=O)[O-])o2)C(c2ccccc2)=NN1c1ccccc1 | -11% | 3% | 50µM* | -9% | 10µM* | -8
COc1cccc2sc(NN)nc12 | -7% | u | 2% | -8% | 41% | -23
CC(=O)c1ccc2noc(-c3ccc(C)cc3)c2c1 | 9% | 1% | -7% | -14% | -3% | -2
CCOc1ccc(C2C(C(=O)Nc3ccccc3)=C(C)N=c3s/c(=C/c4cccc(OCC(=O)O)c4)c(=O)n32)cc1 (stereo unspecified) | -11% | u | u | -28% | u | -22
CCO[C@H]1OC(C(=O)NCc2ccccc2)=C[C@@H](c2ccc(Br)cc2)[C@@H]1CCCO | -11% | -4% | -27% | 19% | 32% | 2
CC(C)C(Sc1nc(-c2ccccc2)cc(-c2ccccc2)c1C#N)C(=O)O (stereo unspecified) | -4% | -8% | u | u | -15% | -3
C=CCSC1=N/C(=C\c2ccc3c(c2)OCO3)C(=O)S1 | -16% | -5% | -2% | 23% | -1% | 8
CC1CCN(S(=O)(=O)c2nnc(NC(=O)c3cccc(Br)c3)s2)CC1 | -8% | x | -1% | 1% | -10% | x
COc1ccc(C2CC(=O)N3CN(c4ccc(C)c(Cl)c4)CSC3=C2C#N)cc1 (stereo unspecified) | 0% | -1% | -8% | u | u | -69*
Cc1ccc(NC(=O)Nc2ccc3c(c2)N(C)C(=O)CS3)nc1 | -2% | -17%[57.1 µM] | -29% | u | 89µM* | x
COc1ccc(C(=O)N2C=Cc3ccccc3C2C(N)=O)cc1 (stereo unspecified) | x | 2% | -29% | x | x | 4
Cc1ccc(NC(=O)N2CCOCC2)cc1NC(=O)N1CCOCC1 | x | 0% | -8% | x | x | 1
CC(C)(C)OC(=O)NC(CNCc1ccccc1)Cc1ccccc1 (stereo unspecified) | -10% | -3% | -12% | x | 19% | 4
CCN1C(=O)c2cccc3c(S(=O)(=O)NCc4ccco4)ccc1c23 | -15% | -16% | -12% | 1% | 32µM* | x
COc1cc2cc(CN(Cc3nnnn3Cc3ccco3)C3CCCCC3)c(=O)[nH]c2cc1OC | u | u | u | 45µM* | u | -20
Cc1ccc2oc(C(=O)NCCCN3CCOCC3)c(C)c2c1 | -21% | -32% | -15% | 35% | 18% | 8
N#C/C(=C\c1ccc(-c2cccc(C(F)(F)F)c2)o1)C(=O)Nn1cnnc1 | -4% | u | -16% | 7% | -12% | -1
O=C(O)c1cc(-n2cccc2)ccc1N1CCOCC1 | u | 3%[11.6 µM] | 50µM* | 0% | -28%[58.9 µM] | 6
CS(=O)(=O)c1cc([N+](=O)[O-])c(Sc2nc3ccccc3[nH]2)c([N+](=O)[O-])c1 | -5% | 56µM* | -4% | -2% | u | x
SMILES | POLK inh | WRN helicase inh | Pol eta inh | Pol beta inh | Pol iota inh | PI5P4K alpha inh
N#Cc1ccc(OCC(=O)Nc2nc(-c3cccnc3)cs2)cc1 | -20% | -5%[11.6 µM] | 50µM* | x | u | u
O=c1[nH]c(=O)n(C(c2ccccc2)(c2ccccc2)c2ccccc2)cc1N(CCO)CCO | -22% | -4% | -6% | x | 1% | -2
O=C(O)CCc1ccc(-c2cccs2)n1Cc1ccco1 | -8% | -4%[11.6 µM] | u | 50µM* | u | x
O=c1[nH]c(/C=C\c2ccccc2F)nc(O)c1[N+](=O)[O-] | -21% | -10% | -1% | 15% | u | -72*
NC(=O)CSC1=N/C(=C\c2ccco2)C(=O)N1c1ccc(OC(F)F)cc1 | u | -10%[11.6 µM] | 32% | -23% | 35µM* | u
COCCN1Cc2cccc(C(=O)Nc3cc(C)cc(C)c3)c2C1=O | -13% | -13% | -20% | 0% | 35% | 15
N#Cc1ccc(C(C(=O)NC2CCCCC2)n2c(=O)c(-c3cc4ccccc4[nH]3)nc3ccccc32)cc1 (stereo unspecified) | x | -2% | x | x | x | -3
O=c1cc(-c2ccc(O)cc2)oc2c([C@@H]3O[C@H](CO)[C@@H](O)[C@H](O)[C@H]3O)c(O)c([C@@H]3O[C@H](CO)[C@@H](O)[C@H](O)[C@H]3O)c(O)c12 | -19% | -4% | -8% | -29% | -1% | -2
N#C/C(=C\c1ccc(/C=C(/C#N)c2nn(CCO)c(N)c2C#N)cc1)c1nn(CCO)c(N)c1C#N | -12% | 56µM* | -9% | 2% | -5% | -7
CO/N=C(\C(=O)N[C@@H]1C(=O)N2C(C(=O)O)=C(COC(N)=O)CS[C@H]12)c1ccco1 | u | -35% | 2.5µM* | u | 40µM* | -2
O=C(O)c1ccccc1Nc1ccccc1C(=O)O | -1% | -4% | -17% | 8% | 1%[58.9 µM] | x
S=c1[nH]nc(-c2ccc(Cl)cc2)n1/N=C/C=C/c1ccco1 | -20% | -26% | u | 25µM* | -12% | u
OC(c1ccccc1)(c1nc(-c2cc3ccccc3o2)cs1)C(F)(F)F (stereo unspecified) | x | -5%[57.1 µM] | x | x | x | -6
C=CCn1cc(/C=N/NC(=O)COc2cccc3cccnc23)c2ccccc21 | -4% | -35% | u | u | u | 3
O=C(N/N=C/c1cccc([N+](=O)[O-])c1)c1cc(-c2ccc3c(c2)OCO3)n[nH]1 | u | -13%[11.6 µM] | 18µM* | -23% | u | -21
O=C(c1nnsc1S(=O)c1ccc(Cl)cc1)N1CCOCC1 (stereo unspecified) | -3% | 25µM* | 2% | 4% | u | u
CC(C)(C)c1ccc(/C=N/Nc2nncn2N)cc1 | -3% | 3%[11.6 µM] | -7% | -19% | 3.2µM* | -1
COCCN=c1scc(-c2cccs2)n1/N=C/c1ccc(O)c(O)c1O | u | -36%[57.1 µM] | u | 4.5µM* | u | u
CCCC[C@@H]1C[C@H]1[C@@H](NC(=O)c1ccccc1)c1ccccc1C(F)(F)F | -4% | -8% | -9% | -4% | 7% | 6
O=c1cc(-c2cccc(O)c2)oc2cc(O)ccc12 | -12%[19.4 µM] | x | x | x | x | x
